Reference: PubChem BioAssay AID1159580 (chemical genetic matrix, 2015)
Where “and” joins values, the source holds several entries; their conditions need not be identical. Identical values can stand only once. Among all 5,500 compounds or so, about 2,000 (36%) were called active. Another 18% or so got no clear call; they are omitted. No stated cut-off is given here; in the data, active means normalized growth mostly below about 0.91 (no sharp cut-off); inconclusive means no clear call, values can overlap the other calls; inactive means mostly above about 0.92. This is one part of the list.

Experiment: chemical genetic growth profiling, strain panel (AID 1159580);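 further: tested at 20 µM; growth read once vehicle control cultures reached saturation at 30 °C; 1 = growth at the plate median or of vehicle wells; lower values mean less growth of the strain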
Conditions: growth OD

Measured: normalized growth

COc1ccc(CN(CCN(C)C)c2ccccn2)cc1
inactive: S. cerevisiae deletion strains, locus YJR066W, strain TOR1, hits give low values 0.997 | S. cerevisiae deletion strains, locus YJR075W, strain HOC1, hits give low values 0.979 | S. cerevisiae deletion strains, locus YKL009W, strain mrt4, hits give low values 0.954 | S. cerevisiae deletion strains, locus YKL068W, hits give low values 0.992 | S. cerevisiae deletion strains, locus YKL085W, strain MDH1 (second series), hits give low values 0.978 | S. cerevisiae deletion strains, locus YKL085W, strain MDH1, hits give low values 0.978 | S. cerevisiae deletion strains, locus YKL160W, strain elf1, hits give low values 1.04 | S. cerevisiae deletion strains, locus YKL190W, strain CNB1, hits give low values 0.996 | S. cerevisiae deletion strains, locus YKR001C, strain vps1, hits give low values 0.994 | S. cerevisiae deletion strains, locus YKR026C, strain gcn3, hits give low values 1.01 | S. cerevisiae deletion strains, locus YKR091W, strain srl3, hits give low values 1 | S. cerevisiae deletion strains, locus YLL001W, strain dnm1, hits give low values 1.01 | S. cerevisiae deletion strains, locus YLL026W, hits give low values 1.02 | S. cerevisiae deletion strains, locus YLL041C, strain sdh2, hits give low values 1.01 | S. cerevisiae deletion strains, locus YLR027C, strain aat2, hits give low values 1.02 | S. cerevisiae deletion strains, locus YLR039C, strain RIC1, hits give low values 0.996 | S. cerevisiae deletion strains, locus YLR058C, strain SHM2, hits give low values 0.997 | S. cerevisiae deletion strains, locus YLR102C, strain apc9, hits give low values 0.996 | S. cerevisiae deletion strains, locus YLR113W, strain HOG1, hits give low values 1.01 | S. cerevisiae deletion strains, locus YLR221C, strain rsa3, hits give low values 1.01 | S. cerevisiae deletion strains, locus YLR258W, strain gsy2, hits give low values 1.03 | S. cerevisiae deletion strains, locus YLR262C, strain YPT6 (second series), hits give low values 1.01 | S. cerevisiae deletion strains, locus YLR262C, strain YPT6, hits give low values 0.992 | S. cerevisiae deletion strains, locus YLR268W, strain sec22, hits give low values 0.963 | S. cerevisiae deletion strains, locus YLR320W, strain mms22, hits give low values 1.02 | S. cerevisiae deletion strains, locus YLR330W, strain CHS5, hits give low values 0.98 | S. cerevisiae deletion strains, locus YLR342W, strain FKS1 (second series), hits give low values 0.995 | S. cerevisiae deletion strains, locus YLR342W, strain FKS1, hits give low values 1.03 | S. cerevisiae deletion strains, locus YLR357W, strain rsc2, hits give low values 1.03 | S. cerevisiae deletion strains, locus YLR370C, strain arc18, hits give low values 1.02 | S. cerevisiae deletion strains, locus YLR371W, strain rom2, hits give low values 0.972 | S. cerevisiae deletion strains, locus YLR384C, strain iki3, hits give low values 1.02 | S. cerevisiae deletion strains, locus YLR418C, strain cdc73, hits give low values 1 | S. cerevisiae deletion strains, locus YML016C, strain PPZ1, hits give low values 0.997 | S. cerevisiae deletion strains, locus YML032C, strain rad52, hits give low values 0.979 | S. cerevisiae deletion strains, locus YML120C, strain ndi1, hits give low values 1.02 | S. cerevisiae deletion strains, locus YML124C, strain tub3, hits give low values 0.991 | S. cerevisiae deletion strains, locus YMR058W, strain fet3, hits give low values 1 | S. cerevisiae deletion strains, locus YMR078C, strain ctf18, hits give low values 0.992 | S. cerevisiae deletion strains, locus YMR125W, strain sto1, hits give low values 1.02 | S. cerevisiae deletion strains, locus YMR129W, hits give low values 1.01 | S. cerevisiae deletion strains, locus YMR205C, strain PFK2, hits give low values 1.02 | S. cerevisiae deletion strains, locus YMR223W, strain ubp8, hits give low values 1.02 | S. cerevisiae deletion strains, locus YMR231W, strain pep5, hits give low values 1.02 | S. cerevisiae deletion strains, locus YMR307W, strain GAS1, hits give low values 1.01 | S. cerevisiae deletion strains, locus YNL067W, strain RPL9B, hits give low values 0.996 | S. cerevisiae deletion strains, locus YNL071W, strain lat1, hits give low values 1.02 | S. cerevisiae deletion strains, locus YNL128W, strain TEP1, hits give low values 0.967 | S. cerevisiae deletion strains, locus YNL175C, strain NOP13, hits give low values 1.01 | S. cerevisiae deletion strains, locus YNL183C, strain NPR1, hits give low values 0.991 | S. cerevisiae deletion strains, locus YNL197C, strain WHI3, hits give low values 0.966 | S. cerevisiae deletion strains, locus YNL209W, strain ssb2, hits give low values 1.04 | S. cerevisiae deletion strains, locus YNL224C, strain SQS1, hits give low values 0.988 | S. cerevisiae deletion strains, locus YNL233W, strain BNI4, hits give low values 1 | S. cerevisiae deletion strains, locus YNL248C, strain rpa49, hits give low values 1.05 | S. cerevisiae deletion strains, locus YNL250W, strain rad50, hits give low values 0.985 | S. cerevisiae deletion strains, locus YNL271C, strain bni1, hits give low values 0.992 | S. cerevisiae deletion strains, locus YNL298W, strain CLA4, hits give low values 0.997 | S. cerevisiae deletion strains, locus YNL307C, strain MCK1, hits give low values 0.986 | S. cerevisiae deletion strains, locus YNL322C, strain KRE1 (second series), hits give low values 1.04 | S. cerevisiae deletion strains, locus YNR049C, strain mso1, hits give low values 1.01 | S. cerevisiae deletion strains, locus YNR052C, strain pop2, hits give low values 0.993 | S. cerevisiae deletion strains, locus YOL006C, strain TOP1, hits give low values 1.04 | S. cerevisiae deletion strains, locus YOL012C, strain htz1 0.809 | S. cerevisiae deletion strains, locus YOL147C, strain pex11, hits give low values 0.988 | S. cerevisiae deletion strains, locus YOR001W, strain rrp6, hits give low values 0.991 | S. cerevisiae deletion strains, locus YOR061W, strain CKA2, hits give low values 1 | S. cerevisiae deletion strains, locus YOR069W, strain VPS5, hits give low values 0.986 | S. cerevisiae deletion strains, locus YOR070C, strain gyp1, hits give low values 1.02 | S. cerevisiae deletion strains, locus YOR080W, strain dia2, hits give low values 1.03 | S. cerevisiae deletion strains, locus YOR083W, strain WHI5 (second series), hits give low values 0.991 | S. cerevisiae deletion strains, locus YOR083W, strain WHI5, hits give low values 0.998 | S. cerevisiae deletion strains, locus YOR106W, strain vam3, hits give low values 1.04 | S. cerevisiae deletion strains, locus YOR136W, strain idh2, hits give low values 1 | S. cerevisiae deletion strains, locus YOR144C, strain elg1, hits give low values 1 | S. cerevisiae deletion strains, locus YOR184W, strain ser1, hits give low values 1 | S. cerevisiae deletion strains, locus YOR231W, strain MKK1, hits give low values 1 | S. cerevisiae deletion strains, locus YOR265W, strain rbl2, hits give low values 1.02 | S. cerevisiae deletion strains, locus YOR270C, strain vph1, hits give low values 1.08 | S. cerevisiae deletion strains, locus YOR290C, strain snf2, hits give low values 1.04 | S. cerevisiae deletion strains, locus YOR316C, strain cot1, hits give low values 0.988 | S. cerevisiae deletion strains, locus YPL051W, strain arl3, hits give low values 1.04 | S. cerevisiae deletion strains, locus YPL078C, strain atp4, hits give low values 1.04 | S. cerevisiae deletion strains, locus YPL106C, strain sse1, hits give low values 1.04 | S. cerevisiae deletion strains, locus YPL240C, strain hsp82, hits give low values 1.01 | S. cerevisiae deletion strains, locus YPL241C, strain CIN2, hits give low values 0.995 and 0.99 | S. cerevisiae deletion strains, locus YPL256C, strain CLN2, hits give low values 1.05 | S. cerevisiae deletion strains, locus YPR119W, strain clb2, hits give low values 0.988 | S. cerevisiae deletion strains, locus YPR141C, strain kar3, hits give low values 0.981 | S. cerevisiae deletion strains, locus YPR163C, strain tif3, hits give low values 0.988 | S. cerevisiae deletion strains, locus YPR167C, strain met16, hits give low values 0.983 | S. cerevisiae deletion strains, strain wtn01, hits give low values 0.984 | S. cerevisiae strains, strain wild type, hits give low values 0.992
